In PubChem BioAssay (Tox21) one finds Potency and outcome data, which are given here for seven compounds.

Assay [1] is described as follows: qHTS assay for small molecules that induce genotoxicity in human embryonic kidney cells expressing luciferase-tagged ATAD5 (AID 651632). Also: nearly all actives have a fitted effect of over 15% in size. An outline of the steps: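 Test compounds were delivered by pin tool onto HEK293T reporter cells (2,000/well) expressing ATAD5 fused to luciferase. After 16 hr at 37C, 5% CO2, Amplite was added for 30 min at room temperature and luminescence was measured.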

Assay [2] is described as follows: qHTS assay to test for compound auto fluorescence at 590 nm (red) in HepG2 cells (AID 720674). An outline of the steps:
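Rose Bengal sodium served as the red fluorophore standard. HepG2 monolayers (overnight attachment, MEM with 10% FBS) were exposed to test compounds for 1 hr at 37 C and read at Ex 540/Em 590 nm.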
(In general: Quantitative high-throughput screening tests each substance at several concentrations.)

Assay [3] can be described thus: qHTS assay to test for compound auto fluorescence at 460 nm (blue) in HEK293 cells (AID 720678). An outline of the steps: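 Blue read-out at excitation 405 nm and emission 460 nm follows overnight compound exposure of HEK293 cells at 37C in 5% CO2. Activity is given as auto fluorescence equivalency to triamterene.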
The nature of assay [4]: qHTS assay to test for compound auto fluorescence at 590 nm (red) in HEK293 cells (AID 720679). An outline of the steps: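 Red channel, Ex/Em 540/590nm; signal expressed as equivalency to Rose Bengal sodium. HEK293, 2,000 cells/well, 10% dialyzed FBS; 23 nL compound pinned after 4-5 hr attachment; overnight 37C/5% CO2 before reading.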
Assay [5] can be described thus: qHTS assay to test for compound auto fluorescence at 460 nm (blue) in HepG2 cells (AID 720687). An outline of the steps:
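Cells (2,000/well in MEM with 10% FBS) attached overnight at 37 C, then were exposed to compound or DMSO for 1 hr at 37 C, 5% CO2. Fluorescence read at Ex/Em 405/460 nm, expressed as triamterene-equivalent signal.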

Assay [6] deals with Glucocorticoid receptor (Homo sapiens) (UniProt P04150). The assay can be described thus: qHTS assay to identify small molecule agonists of the glucocorticoid receptor (GR) signaling pathway (AID 720691; active = well fitted activation curve with a large enough effect in the signal ratio in the repeat runs, not every such curve was filed as active; the % refers to the signal ratio). An outline of the steps: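 A HeLa cervical cancer line expressing GR and a glucocorticoid response element-driven beta-lactamase gene is treated with compounds for 18 h; LiveBLAzer B/G FRET substrate is then applied and fluorescence read.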

Assay [7] has the same target. The assay can be described thus: qHTS assay to identify small molecule antagonists of the glucocorticoid receptor (GR) signaling pathway (AID 720692; active = well fitted inhibition curve with a large enough effect in the signal ratio in the repeat runs, not every such curve was filed as active; the % refers to the signal ratio; also: potency is read from the fitted curve at half-maximal effect). An outline of the steps: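 GRE-bla HeLa line, dex-stimulated (5 nM final). Compound exposure 18 h, 37 C. Beta-lactamase FRET read after 2 h RT substrate.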
Assay [8] in a line: qHTS assay to identify small molecule antagonists of the glucocorticoid receptor (GR) signaling pathway - cell viability counter screen (AID 720693). Also: nearly all actives have a fitted effect of over 55% in size.
Assay [9] in a line: qHTS assay for identifying genotoxic compounds that show differential cytotoxicity against isogenic chicken DT40 cell lines with known DNA damage response pathways - Rad54/Ku70 mutant cell line (AID 743015). Also: nearly all actives have a fitted effect of over 60% in size. Also: potency is read from the fitted curve at half-maximal effect.
The nature of assay [10]: qHTS assay to identify small molecule antagonists of the thyroid receptor (TR) signaling pathway - cell viability counter screen (AID 743064). Also: nearly all actives have a fitted effect of over 50% in size. Also: potency is read from the fitted curve at half-maximal effect. An outline of the steps: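 Rat GH3 pituitary tumor cells stably expressing two TR response elements driving luciferase were plated, rested 4 h, then dosed with library compounds and T3 (1 nM final). After 23.5 h at 37 °C, CellTiter-Fluor was added for 30 min and fluorescence recorded.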

Assay [11] deals with Estrogen receptor (Homo sapiens) (UniProt P03372). The assay is described as follows: qHTS assay to identify small molecule agonists of the estrogen receptor alpha (ER-alpha) signaling pathway (AID 743075; calls by dose curve;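 also: HEK293 GripTite cells with ER-alpha and UAS-driven beta-lactamase reporter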).
The target is the same in assay [12]. The assay is described as follows: qHTS assay to identify small molecule agonists of the estrogen receptor alpha (ER-alpha) signaling pathway using the BG1 cell line (AID 743079). Also: nearly all actives have a fitted effect of over 20% in size.
Assay [13] addresses Peroxisome proliferator-activated receptor gamma (Homo sapiens) (UniProt P37231). The assay is described as follows: qHTS assay to identify small molecule agonists of the peroxisome proliferator-activated receptor gamma (PPARg) signaling pathway (AID 743094; active = well fitted activation curve with a large enough effect in the signal ratio in the repeat runs, not every such curve was filed as active; the % refers to the signal ratio). An outline of the steps: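 Cell-based bla reporter, HEK293H background, PPARg-driven UAS. Pre-incubation 5 h, 37C, 5% CO2. Compound 17 h, 37C. Substrate 1 h RT; fluorescence.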

For assay [14], the target named is Nuclear receptor subfamily 1 group I member 2 (Homo sapiens) (UniProt O75469). The assay is described as follows: CYP3A4 induction through human pregnane X receptor (PXR) by small molecules, qHTS assay (AID 1346984). Also: nearly all actives have a fitted effect of over 40% in size. An outline of the steps: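 Human PXR activation is tracked via CYP3A4 promoter-luciferase in DPX-2 (HepG2) cells. Compounds treat cells for 24hr at 37C, and luminescence is read after One-Glo.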

For assay [15] the target is unchanged. The assay can be described thus: Human pregnane X receptor (PXR) activation by small molecules, qHTS assay (AID 1346985). Also: nearly all actives have a fitted effect of over 40% in size. An outline of the steps: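 DPX-2 cells (HepG2 co-transfected with a PXR response element and a CYP3A4-promoter luciferase construct) were seeded at 2,000 per well, rested 5 hr at 37C, then exposed to DMSO-dissolved compounds for 24 hr. Activation was read as luciferase luminescence.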

Assay [16] is described as follows: qHTS assay for small molecule agonists of the p53 signaling pathway - cell viability (AID 651633; calls by dose curve;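 also: p53RE-bla HCT reporter cells with a stable beta-lactamase p53 reporter; series mostly up to about 83 µM; nearly all actives have a fitted effect of over 30% in size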). An outline of the steps:
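p53RE-bla cells, seeded at 4,000 per well and rested 5 h at 37 C/5% CO2, received compounds in DMSO for 16 h at 37 C. CellTiter-Glo was then added, and luminescence was read after 30 min at room temperature to gauge cytotoxicity.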

Assay [17] is described as follows: qHTS assay to identify small molecule antagonists of the androgen receptor (AR) signaling pathway - cell viability counter screen (AID 743033; also: nearly all actives have a fitted effect of over 45% in size).
Assay [18] in a line: qHTS assay to identify small molecule antagonists of the thyroid receptor (TR) signaling pathway (AID 743065). Also: nearly all actives have a fitted effect of over 55% in size. Also: potency is read from the fitted curve at half-maximal effect. An outline of the steps: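 GH3.TRE-Luc rat pituitary cells carrying two TR response elements driving luciferase were plated for 4 h, given compound plus 1 nM T3 (final), and incubated 23.5 h at 37 C. ONE-Glo luminescence measured reporter inhibition; CellTiter-Fluor fluorescence tracked cytotoxicity.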

The nature of assay [19]: qHTS assay for identifying genotoxic compounds that show differential cytotoxicity against isogenic chicken DT40 cell lines with known DNA damage response pathways - wild type cell line (AID 743012). Also: nearly all actives have a fitted effect of over 60% in size. Also: potency is read from the fitted curve at half-maximal effect. An outline of the steps: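 300 wt DT40 cells/well; cpd (DMSO) pintool-transferred after ~0.5 h at 37 C/5% CO2; 40 h incubation; CellTiter-Glo added, 30 min RT; luminescence read.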

Assay [20] can be described thus: qHTS assay for identifying genotoxic compounds that show differential cytotoxicity against isogenic chicken DT40 cell lines with known DNA damage response pathways - Rev3 mutant cell line (AID 743014). Also: nearly all actives have a fitted effect of over 55% in size. Also: potency is read from the fitted curve at half-maximal effect.

Records with an inconclusive call do not appear. The source made the active and inactive calls. Unless noted, calls follow the shape of the dose curve; as a rule, active = well fitted curve in the direction sought with a large enough effect in the repeat runs; inconclusive = weak or mixed curves; inactive = no such curve, though single readings can be large; an effect the other way counts as inactive or inconclusive.

Sequence of Peroxisome proliferator-activated receptor gamma (Homo sapiens) (P37231 whole entry, looked up): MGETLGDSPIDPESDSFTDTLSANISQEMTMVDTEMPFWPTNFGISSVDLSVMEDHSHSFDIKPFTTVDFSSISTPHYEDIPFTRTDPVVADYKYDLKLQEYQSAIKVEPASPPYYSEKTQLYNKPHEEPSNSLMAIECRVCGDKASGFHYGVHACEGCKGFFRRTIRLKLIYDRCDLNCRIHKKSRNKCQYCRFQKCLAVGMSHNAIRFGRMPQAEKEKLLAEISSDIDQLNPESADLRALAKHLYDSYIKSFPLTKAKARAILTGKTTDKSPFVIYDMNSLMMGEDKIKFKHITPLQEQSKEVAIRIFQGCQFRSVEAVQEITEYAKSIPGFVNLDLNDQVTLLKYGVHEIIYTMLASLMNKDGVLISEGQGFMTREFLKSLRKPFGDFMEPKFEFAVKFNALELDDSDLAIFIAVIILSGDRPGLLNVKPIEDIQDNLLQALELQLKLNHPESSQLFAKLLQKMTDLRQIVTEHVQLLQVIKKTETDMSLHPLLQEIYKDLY
Sequence of Estrogen receptor (Homo sapiens) (P03372 whole entry, looked up): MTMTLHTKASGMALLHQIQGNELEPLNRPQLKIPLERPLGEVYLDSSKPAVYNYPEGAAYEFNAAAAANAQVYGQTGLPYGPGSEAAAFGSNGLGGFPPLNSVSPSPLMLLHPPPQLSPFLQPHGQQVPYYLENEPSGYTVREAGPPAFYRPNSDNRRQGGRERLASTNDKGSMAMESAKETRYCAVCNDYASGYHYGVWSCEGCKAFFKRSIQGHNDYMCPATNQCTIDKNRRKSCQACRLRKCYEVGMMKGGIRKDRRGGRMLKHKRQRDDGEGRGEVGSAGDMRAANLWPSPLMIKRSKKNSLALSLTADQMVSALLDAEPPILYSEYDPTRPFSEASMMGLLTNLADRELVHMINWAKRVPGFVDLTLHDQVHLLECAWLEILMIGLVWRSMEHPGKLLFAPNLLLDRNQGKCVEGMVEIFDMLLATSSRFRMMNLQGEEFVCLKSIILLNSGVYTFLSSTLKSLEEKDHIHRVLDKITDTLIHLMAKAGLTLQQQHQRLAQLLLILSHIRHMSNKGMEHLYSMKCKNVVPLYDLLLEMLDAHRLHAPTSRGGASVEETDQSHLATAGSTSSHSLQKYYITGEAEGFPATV
Sequence of Glucocorticoid receptor (Homo sapiens) (P04150 whole entry, looked up): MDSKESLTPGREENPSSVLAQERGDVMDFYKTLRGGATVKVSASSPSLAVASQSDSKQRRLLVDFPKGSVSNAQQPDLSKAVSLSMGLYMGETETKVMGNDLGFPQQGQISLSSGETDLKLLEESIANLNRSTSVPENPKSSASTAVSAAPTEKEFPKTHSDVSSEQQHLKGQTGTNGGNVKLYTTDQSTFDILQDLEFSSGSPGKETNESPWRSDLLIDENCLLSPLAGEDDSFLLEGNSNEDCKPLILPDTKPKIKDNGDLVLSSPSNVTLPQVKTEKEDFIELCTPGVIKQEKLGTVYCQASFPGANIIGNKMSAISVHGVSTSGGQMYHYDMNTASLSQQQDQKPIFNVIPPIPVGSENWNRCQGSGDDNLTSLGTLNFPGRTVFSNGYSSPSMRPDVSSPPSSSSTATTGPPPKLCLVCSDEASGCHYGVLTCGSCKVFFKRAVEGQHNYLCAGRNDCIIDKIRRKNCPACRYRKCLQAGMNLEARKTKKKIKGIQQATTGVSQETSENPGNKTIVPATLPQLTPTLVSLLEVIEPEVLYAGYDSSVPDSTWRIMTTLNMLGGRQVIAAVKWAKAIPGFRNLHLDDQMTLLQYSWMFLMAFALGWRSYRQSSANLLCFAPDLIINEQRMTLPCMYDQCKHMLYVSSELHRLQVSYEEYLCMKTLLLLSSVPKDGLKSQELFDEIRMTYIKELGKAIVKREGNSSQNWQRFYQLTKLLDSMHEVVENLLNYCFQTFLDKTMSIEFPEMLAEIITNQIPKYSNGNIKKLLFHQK

Turning to `COc1ccc2c(c1)C13CCCC[C@@H]1C(C2)N(C)CC3` (stereo partly drawn), the Potency entry in assay [1], in assay [3], in assay [5], in assay [6], in assay [7] and in assay [8] was “inactive” in each case. The Potency entry in [9], in assay [10], in assay [11], in [12], in [13] and in assay [14] was “inactive” in each case. For the same compound, the Potency entry in [15] was “inactive”. Moreover, the compound was classed as inactive in assay [2] and in [4].
`C[C@]12CCC(=O)C=C1C=C[C@@H]1[C@@H]2CC[C@@]2(C)[C@H]1CC[C@@]2(O)CCC(=O)O`: the Potency result in assay [16], in assay [3], in [5], in assay [6], in assay [8] and in assay [17] was “inactive” in each case. Also, the Potency entry in [10], in assay [18], in assay [13], in assay [14] and in assay [15] was “inactive” in each case. For the same compound, the result in [2] was inactive. In assay [7], the Potency is 9.1 µM (active).
For `O=C1C=C2C=C[C@@H]3C[C@@]2(O1)[C@H]1CCCCN31`, the Potency result in [16], in [6], in assay [8], in [17], in assay [11] and in [14] was “inactive” in each case. The Potency in [7] is 4.25 µM (active); in assay [19], 7.5 µM (active); in assay [20], 10.6 µM (active); in assay [9], 5.96 µM (active); in assay [10], 11.9 µM (active); in [18], 6.68 µM (active).
For the compound `CCC1C(C)=NN=C(c2ccc(OC)c(OC)c2)c2cc(OC)c(OC)cc21` (stereo not drawn), the Potency result in assay [16], in assay [3], in [5], in assay [19], in [9] and in [10] was “inactive” in each case. Moreover, the Potency entry in assay [18], in [11], in assay [12], in assay [13] and in assay [14] was “inactive” throughout. Moreover, the call in assay [2] and in [4] was inactive.
Turning to `COc1ccc2c3c1O[C@H]1C(=O)CC[C@H]4[C@@H](C2)N(C)CC[C@]314`, the Potency result in assay [1], in assay [3], in assay [5], in assay [8], in assay [20] and in assay [9] was “inactive” in each case. Also, the Potency entry in assay [17], in assay [10], in assay [11], in [12], in assay [13] and in assay [14] was “inactive” in each case. Also, in [15], the Potency entry is “inactive”. The compound was called inactive in [2] and in assay [4].
For the compound `C[N+]1(C)[C@@H]2CC[C@H]1CC(OC(=O)c1c[nH]c3ccccc13)C2` (stereo partly drawn), the Potency result in [1], in assay [16], in [3], in [5], in assay [6] and in assay [8] was “inactive” throughout. Moreover, the Potency entry in assay [19], in assay [9], in assay [10], in assay [18], in assay [11] and in assay [12] was “inactive” throughout. Also, the Potency result in [13], in assay [14] and in assay [15] was “inactive” in each case. In addition, the compound was called inactive in assay [2] and in assay [4].
Regarding `OC[C@@H](O)[C@H]1O[C@@H]2O[C@@H](C(Cl)(Cl)Cl)O[C@@H]2[C@H]1O`, the Potency entry in assay [1], in assay [3], in [5], in [6], in [7] and in assay [8] was “inactive” in each case. For the same compound, the Potency entry in [19], in assay [20], in [9], in assay [10], in assay [18] and in assay [11] was “inactive” each time. The Potency entry in assay [12], in assay [13], in assay [14] and in [15] was “inactive” throughout. The result in assay [2] and in assay [4] was inactive.
